Assay results published in PubChem BioAssay AID1347041 (National Center for Advancing Translational Sciences (NCATS), 2019).
Where “and” joins values, the source holds several entries; their conditions need not be identical. Identical values can stand only once. Hit rate of the full screen: of about 480,000 compounds, about 740 (0.15%) were called active. No stated cut-off is given here; in the data, active means activity change below about -30%; inconclusive means mostly about -25% to -30%; inactive means weaker than that. Shown is part of a subset that was picked to be rich in actives. The source holds several records for some structures; these can differ, active in one and inactive in another.

molecular target: L-lactate dehydrogenase A chain (Homo sapiens) (UniProt P00338); test: qHTS assay for inhibitors of human lactate dehydrogenase; conditions: purified LDHA, NADH/diaphorase-resazurin fluorescence; stronger effect = lower value;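 further: values are at about 110 or 230 µM; plate controls were DMSO wells for no effect and wells without enzyme for full effect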
How it was run: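 LDH5 2 nM; NADH 0.06 mM, pyruvate 0.2 mM; 200 mM Tris pH 7.4, EDTA, Tween-20; 5 min RT. Detection: diaphorase 0.133 mg/mL + resazurin 37 µM, fluorescence ex540/em590 at 0 and 20 min; normalized to enzyme-free and DMSO wells.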

SMILES	activity change
CN(Cc1ccc(Cl)cc1)C(=O)Cn1nnn(-c2cccs2)c1=O	-0.86% (inactive)
CCOc1ccccc1NC(=O)Cn1c2ncccc2c(=O)n1-c1ccc(C)c(C)c1	-10% (inactive)
Cc1ccc(-c2nnn(Cc3csc(-c4ccccc4Cl)n3)n2)cc1	-3.25% (inactive)
O=[N+]([O-])c1cc(S(=O)(=O)Nc2ccccc2NS(=O)(=O)c2cccs2)ccc1Cl	13.9% (inactive)
CC1(C)CC(N2CCN(C(c3ccccc3)c3ccccc3)CC2)=CC(=[N+]2CCCCC2)C1	-64.6% (active)
O=[N+]([O-])c1cc(S(=O)(=O)Nc2cccc(Cl)c2)ccc1N=Nc1c(O)[nH]c2ccccc12	-42.1% (active)
O=C(COc1c(I)cc(Cl)c2cccnc12)N1CCCC1	-11.3% (inactive)
CCN(CC)CCNC(=O)c1ccc2nc(C)c(C)nc2c1	1.31% (inactive)
c1coc(CNc2ccc3c(c2)ncn3C2CCCCC2)c1	13.3% (inactive)
c1ccc(-c2nc(-c3ccc4c(c3)OCCCO4)cs2)nc1	5.7% (inactive)
O=C(CCC1NC(=O)c2ccccc2NC1=O)NC1CCCC1 (centres undefined)	-4.57% (inactive)
CCOC(=O)c1c(C)[nH]c(C(=O)COc2cc(Cl)ccc2Cl)c1C	-3.64% (inactive)
C/C(=N\NC(=O)c1ccc(C(C)(C)C)cc1)C(C)C	11.2% (inactive)
CCN(CC)S(=O)(=O)c1ccc(N2CCCC2)c(NS(=O)(=O)c2cccs2)c1	-11.2% (inactive)
Cc1ccccc1NC(=O)Cc1nnc(SCC(=O)c2ccc(C#N)cc2)n1C	2.1% (inactive)
CC(=O)NC(Cc1c[nH]c2ccccc12)C(=O)N1CCC1 (centres undefined)	-6.31% (inactive)
CCNC(=O)c1nnc(C(=O)Nc2cccc(Cl)c2)s1	6.18% (inactive)
Cc1cc(-c2nc3ncccc3o2)ccc1NC(=O)CC12CC3CC(CC(C3)C1)C2	-0.587% (inactive)
CCCn1c(SC(C)C(=O)c2ccc(Cl)cc2)n[nH]c1=O (centres undefined)	1.73% (inactive)
C=CCOc1ccc(NC(C)=O)cc1	8.6% (inactive)
O=C(NCc1ccco1)NNc1nc2c(-c3ccccc3)nnn2c2ccccc12	0.688% (inactive)
Cc1[nH]c2ccccc2c1C(=O)C(C)Sc1ccc2c(c1)OCCCO2 (centres undefined)	7.43% (inactive)
NC(=O)c1ccc(NC(=O)CCc2ncc(-c3c(F)cccc3F)o2)cc1	-1.68% (inactive)
COc1cccc(-c2c(NC(=O)c3ccc(Cl)cc3)oc3ccccc3c2=O)c1	-5.8% (inactive)
CCc1nn2c(=O)cc(CN(CC)Cc3ccc(OCc4ccccc4)cc3)nc2s1	-24.3% (inactive)
Cc1ccc(NC(=O)C(Sc2nnnn2C2CCCC2)c2ccccc2)cc1 (centres undefined)	11.6% (inactive)
CSc1ccc(Cl)c(C(=O)OCC(=O)N2CCNC2=O)c1	-5.09% (inactive)

SMILES	activity change
CC(C)CC(NC(=O)C(c1ccccc1)c1ccccc1)c1ccccc1 (centres undefined)	-5.71% (inactive)
CC(=O)c1ccc(S(=O)(=O)NCc2nnnn2-c2ccccc2)cc1	-5.01% (inactive)
Cc1c(CC(=O)NCCCN2CCOCC2)c(=O)oc2cc(O)ccc12	1.59% (inactive)
O=c1[nH]c(=O)n(Cc2ccco2)c2c1C(C(F)(F)F)(C(F)(F)F)N=C(c1ccco1)N2	-12.6% (inactive)
O=C(COc1ccccc1F)Nc1ccc(C(=O)OCc2cc(=O)n3nc(C4CC4)sc3n2)cc1	0.0167% (inactive)
O=C(Cc1c[nH]c2ccccc12)Nc1cc(F)cc(F)c1	0.607% (inactive)
Cc1cc2oc(=O)cc(CN3CCCCCCC3)c2cc1C	3.97% (inactive)
O=C(O)C(Sc1nc(-c2ccccc2)cc(C(F)(F)F)n1)c1ccccc1 (centres undefined)	13.5% (inactive)
O=C(c1n[nH]c(=O)c2ccccc12)N1CCN(S(=O)(=O)c2ccccc2F)CC1	12.5% (inactive)
Cc1cc(Nc2ccccc2)n2nc(Cc3ccc(Cl)cc3)nc2n1	-32.3% (active)
O=C(C(c1ccccc1)N1CCN(S(=O)(=O)c2cccs2)CC1)N1CCCCC1 (centres undefined)	1.33% (inactive)
c1ccc(Oc2ncnc3scc(-c4ccc(-c5ccccc5)cc4)c23)cc1	2.38% (inactive)
Cc1c(C(N)=O)[n+](=O)c2ccccc2n1[O-]	-7.73% (inactive)
O=C(O)C(Br)Cc1ccc(Cl)cc1Cl (centres undefined)	27.6% (inactive)
Cc1nc2cc(NC(=O)COc3ccccc3C(C)(C)C)ccc2o1	3.35% (inactive)
Cc1cccc(/C=C/C(=O)c2cccs2)c1	7.28% (inactive)
Cc1cc(C)c(S(=O)(=O)c2ccccc2)c(OC(=O)c2c(F)cccc2Cl)n1	-58% (active)
CCCn1nc(C(=O)N(C)Cc2ccc(OCC)cc2)c2ccccc2c1=O	-4.2% (inactive)
Cc1ccc(N(CC(=O)N2CCN(C/C=C/c3ccccc3)CC2)S(C)(=O)=O)cc1	-0.0793% (inactive)
CC(=O)[C@@H]1SC(N)=C(C#N)[C@H]1c1cccs1	12.5% (inactive)
O=C1CN(CC(=O)Nc2c(Cl)cc(Cl)cc2Cl)CCN1	-9.74% (inactive)
O=C(O)Cc1ccc(F)c2ccccc12	2.09% (inactive)
Oc1c(Cl)cc(Cl)c(Cl)c1Cc1c(O)c(Cl)cc(Cl)c1Cl	-106% (active)
C=CC(=O)OCCOCCOCCOCCOC(=O)C=C	-3.09% (inactive)
Cc1ccc(S(=O)(=O)N2CCN(C(=O)Cc3sc(C)nc3-c3ccc(F)cc3)CC2)c(C)c1	1.74% (inactive) and -33% (active)
O=C(CN1CCN(CC(=O)c2c[nH]c3ccccc23)CC1)NC1CC1	0.902% (inactive)
Cc1nc(-c2ccc(F)cc2)c(CC(=O)Nc2cc(S(=O)(=O)N3CCCCC3)ccc2C)s1	-0.452% (inactive)

SMILES	activity change
COc1ccc(NC(=O)CN(C)C(=O)c2nc(-c3ccccc3)oc2C)cc1	7.53% (inactive)
CCCCCn1c(SCc2ccc(C)cc2)nc2c1c(=O)[nH]c(=O)n2C	-21.4% (inactive)
Cn1ccnc1Sc1nc2c(c(=O)n(C)c(=O)n2C)n1Cc1ccc(F)cc1	1.87% (inactive)
Cc1ccc(CN2C(=O)SC(Nc3ccccc3)C2=O)cc1 (centres undefined)	-3.19% (inactive)
O=C(O)c1cc(NC(=O)c2ccc(Cl)s2)cc(C(=O)O)c1	-9.52% (inactive)
Cc1nn(CC(=O)Nc2ccc3c(c2)nc2n3CCN(C)C2)c(=O)c2ccccc12	2.93% (inactive)
Cc1nc(-c2ccc(F)cc2)c(CC(=O)N2CCN(S(=O)(=O)c3ccc(F)cc3)CC2)s1	7.31% (inactive) and -4.86% (inactive)
CCOC(=O)C1=C(CN2CCN(C(=O)OC(C)(C)C)CC2)NC(=O)NC1c1ccccc1OCC (centres undefined)	-21.6% (inactive)
Cc1ccc(C)c(N2CCN(C(=O)CCS(=O)(=O)c3cccc4nsnc34)CC2)c1	0.345% (inactive)
Cc1ccc(-c2ccccc2N)cc1	-2.5% (inactive)
O=C(CSc1ccccc1F)c1ccc2c(c1)-c1ccccc1C2	10.6% (inactive)
O=C1CCCC2=C1C(c1cccnc1)CC(=O)N2c1ccccc1C(F)(F)F (centres undefined)	0.301% (inactive)
Cc1ccc(-c2nc(CS(=O)CC(=O)Nc3ccc(C)c(C)c3)cs2)cc1 (centres undefined)	0.528% (inactive)
CN(C(=O)c1cnc(N2CCOCC2)c2ccccc12)C1CCCCC1	3.81% (inactive)
Cc1cc(C)n2ncc(-c3noc(C(=O)NC4CCCC4)n3)c2n1	-0.0013% (inactive)
COC(=O)c1cc(NCC(=O)N2CCNC2=O)ccc1Cl	-2.4% (inactive)
Cn1c(=O)c2c(ncn2CC(=O)Nc2cccc(F)c2)n(C)c1=O	0.764% (inactive)
O=C(c1ccc[nH]1)c1cc2cc(Br)ccc2o1	-2.8% (inactive)
O=C(Cc1ccsc1)NCCc1ccccc1	-0.295% (inactive)
O=C(CCc1ncc(-c2ccccc2F)o1)NCc1ccc2c(c1)OCO2	9.36% (inactive)
Cc1n[nH]c(=O)nc1N/N=C/c1cccs1	10.4% (inactive)
CC(NC(=O)c1nccnc1N)c1ccco1 (centres undefined)	-5.25% (inactive)
N#C/C(=C/c1ccccc1)c1ccc(C(F)(F)F)cn1	-3.61% (inactive)
CCNC(=O)CN1CCN(C(C(=O)O)c2c[nH]c3ccc(OCc4ccccc4)cc23)CC1 (centres undefined)	-6.48% (inactive)
O=C(Nc1ccc2c(c1)OCCCO2)c1ccccc1OCc1ccc(F)cc1	7.94% (inactive)
